Laboratory results reported in the supplement of paper PMC7380943.
± gives the standard deviation of the averaged measurements.

Assays:
[1] = test system: CLZ3 (HCA2 human fibroblast dual HR-NHEJ reporter); experiment: NHEJ repair efficiency (GFP+ cells) relative to control (log10 fold); higher = more non-homologous end joining; details: 5 µM; doxycycline 0.5 ug/mL
[2] = test system: CLZ3 (HCA2 human fibroblast dual HR-NHEJ reporter); experiment: HR repair efficiency (tdTomato+ cells) relative to control (log10 fold); higher = more homologous recombination; details: 5 µM; doxycycline 0.5 ug/mL
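For HR repair efficiency (tdTomato+ cells) relative to control in this document: compound given one day before doxycycline, which switches on I-SceI endonuclease expression to create double-strand breaks within the integrated reporter.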
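For NHEJ repair efficiency (GFP+ cells) relative to control in this document: compound given one day ahead of doxycycline, which switches on I-SceI endonuclease to cut the chromosomally integrated reporter and create DSBs.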

| SMILES | NHEJ repair efficiency (log10) [1] | HR repair efficiency (log10) [2] |
| --- | --- | --- |
| NCCCC(=O)O [g-Aminobutyric acid] | 0.0698 | 0.0647 |
| COC(=O)C1=CO[C@@H](O[C@@H]2O[C@H](CO)[C@@H](O)[C@H](O)[C@H]2O)[C@H]2[C@@H]1[C@H](O)C[C@]2(C)O [Shanzhiside methylester] | 0.193 | 0.314 |
| COc1ccc(CCC(=O)c2c(O)cc(OC3OC(CO)C(O)C(O)C3OC3OC(C)C(O)C(O)C3O)cc2O)cc1O (stereo not drawn) [Neosperidin Dihydrochalcone] | -0.0639 | 0.0209 |
| C[C@@H]1O[C@@H](O[C@H]2[C@H](Oc3c(-c4ccc(O)cc4)oc4cc(O)cc(O)c4c3=O)O[C@H](CO)[C@@H](O)[C@@H]2O)[C@H](O)[C@H](O)[C@H]1O [Kaempferol 3-O-Neohesperidoside] | 0.0799 | 0.307 |
| CC1(C)C2CCC1(C)C(O)C2 (stereo not drawn) [Borneol] | 0.0116 ± 0.059 | 0.0372 ± 0.12 |
| COc1ccc2c(c1O)-c1c(O)c(OC)cc3c1[C@H](C2)[N+](C)(C)CC3 [Magnoflorine iodide] | 0.122 | -0.0243 |
| O=C(O)[C@H]1O[C@@H](Oc2cc3oc(-c4ccc(O)cc4)cc(=O)c3c(O)c2O)[C@H](O)[C@@H](O)[C@@H]1O [Scutellarin] | -0.122 | 0.0441 |
| O=C1c2c(O)cc(O)cc2OC(c2ccc(O)c(O)c2)C1O (stereo not drawn) [Taxifolin] | -0.132 | -0.0702 |
| CC(=O)[C@H]1CC[C@H]2[C@@H]3CCC4=CC(=O)CC[C@]4(C)[C@H]3CC[C@]12C [Lutin] | 0.0637 | 0.268 |
| COc1cc(-c2oc3cc(O)cc(O)c3c(=O)c2O[C@@H]2O[C@H](CO[C@H]3O[C@H](C)[C@@H](O)[C@H](O)[C@@H]3O)[C@@H](O)[C@H](O)[C@H]2O)ccc1O [Narcissoside; Isorhamnetin-3-O-β-D-rutinoside] | 0.0544 | -0.0269 |
| O=C(/C=C/c1ccc(O)c2c1[C@H](C(=O)O)[C@@H](c1ccc(O)c(O)c1)O2)O[C@H](Cc1ccc(O)c(O)c1)C(=O)O [Lithospermic acid] | 0.072 | 0.0325 |
| CCC/C=C1\OC(=O)C2=C1CCC1C3C=C4C(=O)O/C(=C\CCC)C4(CC3)C21 (stereo not drawn) [Levistilide A] | -0.106 | 0.0314 |
| O=C(O)c1ccccc1 [Benzoic Acid] | -0.0219 | 0.137 |
| COc1ccc([C@H]2OC[C@H]3[C@@H]2CO[C@H]3c2ccc(O[C@@H]3O[C@H](CO)[C@@H](O)[C@H](O)[C@H]3O)c(OC)c2)cc1OC [Phillyrin] | -0.0633 | -0.0538 |
| O=c1cc(-c2ccc(O)cc2)oc2cc(O)c(O)c(O)c12 [Scutellarein] | -0.103 | -0.025 |
| COc1ccc([C@@H]2OC[C@H]3[C@@H]2CO[C@@H]3c2ccc(O[C@@H]3O[C@H](CO)[C@@H](O)[C@H](O)[C@H]3O)c(OC)c2)cc1OC [Forsythin] | -0.0743 | -0.0814 |
| COC(=O)C1=CO[C@@H](O[C@@H]2O[C@H](CO)[C@@H](O)[C@H](O)[C@H]2O)[C@H]2[C@@H]1[C@H](O)C[C@]2(C)OC(C)=O [8-O-Acetyl Shanzhiside Methyl Ester] | -0.0953 | -0.109 |
| C/C=C1/[C@H](O[C@@H]2O[C@H](CO)[C@@H](O)[C@H](O)[C@H]2O)OC=C(C(=O)OC)[C@H]1CC(=O)OCCc1ccc(O)c(O)c1 [Oleuropein] | 0.0183 | 0.0478 |
| C/C=C/C#CC#C[C@@H](O)[C@@H](/C=C/CCCO)O[C@@H]1O[C@H](CO)[C@@H](O)[C@H](O)[C@H]1O [Lobetyolin] | 0.048 | 0.131 |
| COc1ccc(-c2cc(=O)c3c(O)cc(O)cc3o2)cc1 [Acacetin] | -0.203 | 0.0794 |
| COc1cc(OC)c2ccc(=O)oc2c1 [Citropten] | 0.137 | 0.0946 |
| C=C(CC[C@@H](C(=O)O)[C@H]1[C@H](O)C[C@@]2(C)C3=C(CC[C@]12C)[C@@]1(C)CC[C@H](OC(C)=O)C(C)(C)[C@@H]1CC3)C(C)C [Pachymic Acid] | -0.118 | 0.0591 |
| CC(C)=CC/C=C(\C)[C@H]1CC[C@]2(C)[C@@H]1[C@H](O)C[C@@H]1[C@@]3(C)CC[C@H](O[C@@H]4O[C@H](CO)[C@@H](O)[C@H](O)[C@H]4O[C@@H]4O[C@H](CO)[C@@H](O)[C@H](O)[C@H]4O)C(C)(C)[C@@H]3CC[C@]12C [Ginsenoside Rg5] | 0.0582 | 0.0507 |
| COc1c(O[C@@H]2O[C@H](CO)[C@@H](O)[C@H](O)[C@H]2O)cc2oc(-c3ccc(O)cc3)cc(=O)c2c1O [Homoplantaginin] | 0.0189 ± 0.062 | 0.0763 ± 0.07 |
